We go through 40 compounds from PubChem BioAssay (NCATS).

Records with an inconclusive call do not appear. A call without a number means that no potency is given here. Values without a mark were called inactive. Active and inactive are the calls of the source. Calls follow the shape of the dose curve; as a rule, active = well fitted inhibition curve with a large enough effect; inconclusive = small, poorly fitted or top-dose-only effect; inactive = flat fitted curve, though single readings scatter.

The assay addresses Aldehyde dehydrogenase, mitochondrial (Homo sapiens) (UniProt P05091). Put plainly: qHTS for Inhibitors of the Aldehyde Dehydrogenase Family (ALDH2) Primary screen (AID 2061308). Also: nearly all actives have a fitted effect of over 55% in size. As to conditions: ALDH2 enzyme inhibition qHTS, 1536-well; series mostly up to 56 µM. (Quantitative high-throughput screening tests each substance at several concentrations.)
As for `CC1CC[C@]2(C(=O)O)CC[C@]3(C(=O)O)C(=CCC4[C@@]5(C)CC[C@H](OC6OC(C)C(O)C(OC7OC(CO)C(O)C(O)C7O)C6O)C(C)(C)C5CC[C@]43C)C2C1C` (stereo not given in full), the Potency result was “inactive”.

On to H-DPPDPDRFYGMM-NH2, for which the Potency entry is “inactive”. `CCCCC1CCN(CCCC(=O)c2ccccc2C)CC1`: the Potency entry is “inactive”. On the same count and under the same terms, under `C=C1C(=O)OC2/C=C(\CO)CC/C=C(\C=O)CC(OC(=O)CC(C)C)C12` (stereo not given) stands “inactive”; under `CO[C@@H]1CC[C@H](OC[C@]2(COC(=O)c3ccc(C)[nH]3)[C@H](OC(C)=O)CC[C@@]3(C)[C@@H]4CC=C(C)[C@@H](C5=C(O)C(=O)OC5O)[C@]4(C)CC[C@@H]32)O[C@H]1C` (stereo not given in full), “inactive”; under `CC1(C)CC[C@]2(C(=O)O)CC[C@]3(C)C(=CCC4[C@@]5(C)CCC(O[C@@H]6OC[C@H](O)[C@H](O)[C@H]6O[C@@H]6O[C@H](CO)[C@@H](O)[C@H](O)[C@H]6O)[C@@](C)(CO)C5CC[C@]43C)[C@@H]2C1` (stereo not given in full), “inactive”. Still for that read-out and setting: the same measure for `COc1cc(/C=C/C(=O)O[C@H]2C[C@@H]3C(C(=O)O)=CO[C@@H](O[C@@H]4O[C@H](CO)[C@@H](O)[C@H](O)[C@H]4O)[C@@H]3[C@H]2C)ccc1O`: “inactive”. Regarding `COCCN(C)Cc1ccc2nc3sc(C(=O)N(C)C4CCCCC4)cn3c2c1`, the Potency entry was “inactive”.

With `Cn1nc(C(C)(C)C)cc1C(=O)N[C@@H](Cc1cccc(Cl)c1)C(=O)NCC#N`, the Potency entry was “inactive”. Still for that read-out and setting: under `C=C1C(O)C[C@@H]2C(C(=O)O)=CO[C@@H](O[C@@H]3O[C@H](CO)[C@@H](O)[C@H](O)[C@H]3OC(=O)c3ccc(O)cc3)[C@H]12` (stereo not given in full) stands “inactive”.

On to `Cc1c(CN2CCN(C(=O)C(C)O)CC2)sc2c(N3CCOCC3)nc(-c3cnc(N)nc3)nc12` (stereo not given), for which the Potency entry was “inactive”.

For the compound `CC1=CC(=O)CC(C)(C)C1CCC(C)O[C@@H]1O[C@H](CO[C@@H]2OC[C@@H](O)[C@H](O)[C@H]2O)[C@@H](O)[C@H](O)[C@H]1O` (stereo not given in full), the Potency entry was “inactive”. On the same count and under the same terms, the same measure for `C=C1CC23CCC4[C@@](C)(CCC[C@@]4(C)C(=O)O)C2CCC1C3` (stereo not given in full): “inactive”. The same measure, in the same setting: under `COc1ccc([C@H]2Cc3cccc(O)c3C(=O)O2)cc1OC` stands “inactive”; under `CC1(C)CC23[C@@H]4CC(=O)[C@@H]2COC(=O)[C@@H]3CC[C@H]41`, “inactive”; under `COc1c(C)c(OCC=C(C)C)cc2c1COC2=O`, “inactive”. The same measure, in the same setting: the same measure for `COC(=O)[C@]1(C)CCC[C@@]2(C)C(=O)CC[C@H]3C(=O)C=C(CC[C@@H]21)C3O` (stereo not given in full): “inactive”; for `C[C@@H]1[C@H]2[C@H](O[C@@H]3O[C@H](CO)[C@@H](O)[C@H](O)[C@H]3O)OC=C(C(=O)O)[C@H]2C[C@@H]1OC(=O)/C=C/c1ccc(O)cc1`: “inactive”. In the case of `CC1(C)CCCC2(C)c3c4c(c(=O)oc(=O)c3=CCC12)=CCC1C(C)(C)CCCC41C` (stereo not given), the Potency entry is “inactive”. On the same count and under the same terms, the same measure for `Cn1c(=O)c2nc(/C=C/c3cccc(Cl)c3)n(C)c2n(C)c1=O`: “inactive”. Still for that read-out and setting: under `CC1(C)Oc2ncnc(N)c2N=C1c1ccc(C2CCC(CC(=O)O)CC2)cc1` (stereo not given) stands “inactive”. Regarding `C[C@@H]1O[C@@H](O[C@H]2[C@H](O)[C@@H](O[C@@H]3O[C@H](CO)[C@@H](O)[C@H](O[C@@H]4O[C@H](CO)[C@@H](O)[C@H](O)[C@H]4O)[C@H]3O)[C@H](O[C@H]3CC[C@@]4(C)C(=CC[C@@H]5C4CC[C@@]4(C)C5C[C@@H]5OC6(CC[C@@](C)(CO[C@@H]7O[C@H](CO)[C@@H](O)[C@H](O)[C@H]7O)O6)[C@@H](C)[C@@H]54)C3)O[C@@H]2CO)[C@H](O)[C@H](O)[C@H]1OC1OC(CO)C(O)C(O)C1O` (stereo not given in full), the activity change, negative = inhibition is -9.01% [at 11.2 µM]. For `CC(C)c1cc(-c2ccc(F)c3ccccc23)nc(N)n1`, the Potency entry was “inactive”. For the compound `OCC(CO[C@@H]1O[C@H](CO)[C@@H](O)[C@H](O)[C@H]1O)c1ccc2c(c1)OCO2` (stereo not given in full), the Potency result is “inactive”. Same read-out and setting: the same measure for `COc1ccc(C(OC2OC(CO)C(O)C(O)C2O)C(C)O)cc1` (stereo not given): “inactive”. On the same count and under the same terms, under `CC(=O)O[C@H]1CC[C@@]2(C)C(CC[C@@H](C)[C@]23Cc2c(O)cc4c(c2O3)CN([C@@H](CCC(=O)O)C(=O)O)C4=O)C1(C)C` (stereo not given in full) stands “inactive”; under `N#C/C(=C1\Nc2ccccc2S1)c1ccnc(NCCc2cccnc2)n1`, “inactive”; under `C/C=C/C=C/C1=C2C(=O)C3(C)C4C(C(=O)CC(O)/C=C/C)=C(O1)C1(C)C2C2(C)OC1(O)C4(C)OC23O` (stereo not given), “inactive”. Take `CC1(C)CCC2(C(=O)OC3OC(CO)C(O)C(O)C3O)CCC3(C)C(=CCC4C5(C)CCC(OC6OC(C(=O)O)C(OC7OC(CO)C(O)C(O)C7O)C(OC7OC(CO)C(O)C(O)C7O)C6O)C(C)(C)C5CCC43C)C2C1` (stereo not given): the Potency entry was “inactive”. The same measure, in the same setting: under `CC(=O)O[C@H]1CC2C(COC(=O)CC(C)C)=CO[C@@H](OC(=O)CC(C)C)C2[C@]12CO2` (stereo not given in full) stands “inactive”; under `C=C1CCC2C(C)(C(=O)OC)CCCC2(C)C1CCC(C)CC(=O)O` (stereo not given), “inactive”; under `O=C1C[C@@]2(C(=O)N1)C(=O)N(Cc1ccc(Br)cc1F)C(=O)c1cccn12`, “inactive”. On to `C[C@]1(CO)CN(c2cc(C(=O)Nc3ccc4c(c3)-c3c(c(C(N)=O)nn3-c3ccc(F)cc3)CC4)c(Cl)cn2)C[C@@]1(C)CO`, for which the Potency result is “inactive”. The same measure, in the same setting: under `C=CC(C)(C)C12CC3C(=O)NC(Cc4cnc[nH]4)C(=O)N3C1Nc1ccccc12` (stereo not given) stands “inactive”. Turning to `C[C@H]1CC[C@@]2(OC1)O[C@H]1CC3C4CC[C@H]5C[C@@H](O)CC[C@]5(C)C4CC(=O)[C@]3(C)[C@H]1[C@@H]2C` (stereo not given in full), the Potency entry was “inactive”. On to `C=C(C(=O)O)C1CC2=C(C)C(=O)CC2C(C)CC1O` (stereo not given), for which the Potency entry is “inactive”. With `CCc1cc(CN2CC(C(=O)O)C2)sc1-c1noc(-c2ccc(Oc3ccccc3)cc2)n1`, the Potency result is “inactive”. On the same count and under the same terms, under `CC(=O)O[C@H]1CC(C)(C)CC2[C@@]13[C@H](O)C[C@]1(C)[C@@]2(CCC2[C@@]4(C)CC[C@H](O[C@@H]5OC[C@H](O[C@@H]6O[C@H](CO)[C@@H](O)[C@H](O)[C@H]6O[C@@H]6OC[C@@H](O)[C@H](O)[C@H]6O)[C@H](O)[C@H]5O[C@@H]5O[C@H](CO)[C@@H](O)[C@H](O)[C@H]5O)C(C)(C)C4CC[C@]21C)O[C@@H]3O` (stereo not given in full) stands “inactive”. The same measure, in the same setting: under `CC1=CC(=O)CC(C)(C)[C@@]1(O)CC[C@@H](C)O[C@@H]1O[C@H](CO)[C@@H](O)[C@H](O)[C@H]1O` stands “inactive”; under `CC(C)=CCC[C@](C)(O[C@@H]1O[C@H](CO)[C@@H](O)[C@H](O)[C@H]1O)[C@H]1CC[C@]2(C)[C@@H]1[C@H](O)CC1[C@@]3(C)CC[C@H](O)C(C)(C)C3[C@@H](O[C@@H]3O[C@H](CO)[C@@H](O)[C@H](O)[C@H]3O)C[C@]12C` (stereo not given in full), “inactive”.
